# About 83,000 compounds went through this panel and 20% of them were active in at least one assay; those are over-represented in the sample as a whole.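 The endpoint reported here, percent growth, reads 100 for growth as untreated, 0 for no net growth and -100 for all cells dead.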 A number with no mark means an inactive call. Activity calls are given as the source filed them. How the source made its calls: active means growth percent below 10; inactive means the rest.
# Test system: OVCAR-5 ovarian
# Assay: NCI-60 one-dose screen, 48 h (100 = growth as untreated, 0 = no growth, -100 = all killed)
# Settings: 10 µM unless noted
row,SMILES,growth
1,CCOC(=O)C(=O)CC(=O)N1C(=S)NC(=O)C1CC(C)C (stereo not given),98.5%
2,COC(=O)C(Cc1ccccc1)Nc1nc(NC(Cc2ccccc2)C(=O)OC)nc(N2CCOCC2)n1 (stereo not given),106%
3,COc1c(N2CC3CCCNC3C2)c(F)cc2c(=O)c(C(=O)N/N=C/c3ccc(F)cc3)cn(C3CC3)c12 (stereo not given),95.6%
4,CC(=O)C1=C(C)NC(NNC(N)=S)=NC1c1ccccc1 (stereo not given),90%
5,Cn1cc(-c2nnc(N)nc2-c2c[nH]c3ccc(F)cc23)c2cc(F)ccc21,109%
6,Oc1[nH]c2ccccc2c1Nn1c(N=N/C=c2/ccc3c(c2)C=NN=3)n[nH]c1=S,109%
7,Cc1ccc2c(c1)C13C(=C2Br)CCCN1C(=O)c1ccccc13 (stereo not given),96.6%
8,CCO/C=N/C1=C(C#N)C(c2ccc(Cl)cc2)c2sc3c(CC)cccc3c2O1 (stereo not given),36.9%
9,C=C(C=O)[C@@H]1CC[C@]2(COC(C)=O)CC[C@]3(C)C(CC[C@@H]4[C@@]5(C)CC[C@H](OC(C)=O)C(C)(C)[C@@H]5CC[C@]43C)[C@@H]12 (stereo not given in full),15.1%
10,O=C(O)c1ccc(-n2cc(CNc3cc(F)c(F)c(F)c3)c(-c3ccc(F)cc3)n2)cc1,108%
11,COc1cc2nc(Cl)nc(Nc3cccc(C4=Nc5c(N)nc(N)nc5NC(c5ccc(Cl)cc5)C4)c3)c2cc1OC (stereo not given),114%
12,CNC(=O)c1cc(N2CCc3cc(NC(=O)Nc4ccc(Cl)c(C(F)(F)F)c4)ccc32)ccn1,106%
13,N=c1c2cc(-c3ccccc3)oc2ncn1/N=C/c1ccc(Br)cc1,49.3%
14,NC(N)=Nc1ccc(Oc2cccc(NC(N)=Nc3ccc(Br)c(C(F)(F)F)c3)c2)cc1,45.1%
15,CN(Cc1ccccc1)S(=O)(=O)/N=C1\NC(=O)NC1=C(Cl)Cl,11.9%
16,COc1ccc(S(=O)(=O)NCCCNc2nccc(-c3[nH]c(-c4ccccc4)nc3-c3ccc(Cl)c(O)c3)n2)cc1,104%
17,O=C(CN1CCN(c2cc(=O)n(-c3ccccc3)c3ccccc23)CC1)Nc1nc(-c2ccc(Cl)cc2)cs1,93.1%
18,CC(=O)c1nnn(-c2c(C(=O)n3nc(C)cc3C)sc(=S)n2-c2ccccc2)c1C,120%

row,SMILES,growth
1,O=C1[C@H]2Cc3c([nH]c4ccccc34)[C@@H](c3ccc(Br)cc3)N2C(=O)CN1C1CCN(CC2CCCCC2)CC1,-84.6% (active)
2,NS(=O)(=O)c1ccc(Nc2nc(Nc3ccccc3)nc3nnc(SCC(=O)NC4CCCCC4)n23)cc1,105%
3,Cn1ccnc1C(=O)/C=C/C=C/c1ccc(C(=O)Nc2ccc(F)cc2)cc1,33.7%
4,O=C1[C@H]2Cc3c([nH]c4ccccc34)[C@@H](c3ccc(Cl)cc3)N2C(=O)CN1C1CCN(Cc2ccccc2)CC1,74.8%
5,NC(N)=Nc1ccc(Oc2cccc(Nc3ccc(Br)c(C(F)(F)F)c3)c2)cn1,-56.6% (active)
6,CCn1c2ccccc2c2cc(-n3nncc3-c3ccccc3)ccc21,35.4%
7,CN1CCN(Cc2ccc(NC(=O)c3cncc(C#Cc4cnc5ccc(OCC(C)(C)O)nn45)c3)cc2C(F)(F)F)CC1,-3.05% (active)
8,Cc1ccc(-n2c(/C=C3\C(=O)Nc4ccccc43)ccc2CO)cc1,104%
9,Cc1c(F)cc(C(N)=O)cc1NCC(=O)Nc1ccc([N+](=O)[O-])cc1,89.5%
10,CCOC(=O)c1c(N)c(C#N)cn1-c1cc(OC)c(OC)c(OC)c1,96%
11,O=c1[nH]c(Sc2sc3ccc(Cl)cc3c2CBr)nc(=S)[nH]1,49.3%
12,CC(=O)c1ccc(Nc2nc(SCC(C)C)nc(-c3ccccc3)c2C#N)cc1,109%
13,CS(=O)(=O)c1ncc(-c2ccccc2)cn1,103%
14,CNC(=O)c1c(NC(=O)c2ccccc2C(F)(F)F)sc2c1CCC(=O)C2,23.2%
15,NC(N)=Nc1ccc(Nc2cccc(Oc3ccc(Cl)c(C(F)(F)F)c3)c2)cn1,58.1%
16,CC(C)c1ccc(NCc2cn(-c3ccc(C(=O)O)cc3)nc2-c2cc(C(F)(F)F)cc(C(F)(F)F)c2)cc1,103%
17,COc1cc2nc(Cl)nc(Nc3cccc(C4=Nc5c(N)nc(N)nc5NC(c5ccccc5)C4)c3)c2cc1OC (stereo not given),110%
